# Test results: ChEMBL document CHEMBL2218924, “A broad activity screen in support of a chemogenomic map for kinase signalling research and drug discovery” (Biochem J, 2013)
# Biological target: T1, Dual specificity mitogen-activated protein kinase kinase 6 (Homo sapiens) (UniProt P52564)
# T1 sequence (whole entry): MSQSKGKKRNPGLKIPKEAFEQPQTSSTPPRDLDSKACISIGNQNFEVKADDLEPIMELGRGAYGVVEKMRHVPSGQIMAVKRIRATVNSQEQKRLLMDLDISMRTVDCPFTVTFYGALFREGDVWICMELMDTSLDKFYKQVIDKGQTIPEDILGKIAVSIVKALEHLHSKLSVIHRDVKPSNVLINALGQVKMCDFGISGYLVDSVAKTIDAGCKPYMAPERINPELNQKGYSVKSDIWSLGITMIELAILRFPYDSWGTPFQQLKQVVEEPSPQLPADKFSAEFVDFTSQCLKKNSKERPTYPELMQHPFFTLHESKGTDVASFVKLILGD
# Settings: at 10 µM
row,SMILES,residual activity
1,N#C/C(=C(\N)Sc1ccc(N)cc1)c1ccccc1C(F)(F)F,83%
2,CO[C@H]1C[C@@H]2CC[C@@H](C)[C@@](O)(O2)C(=O)C(=O)N2CCCC[C@H]2C(=O)O[C@H]([C@H](C)C[C@@H]2CC[C@@H](O)[C@H](OC)C2)CC(=O)[C@H](C)/C=C(\C)[C@@H](O)[C@@H](OC)C(=O)[C@H](C)C[C@H](C)/C=C/C=C/C=C/1C,82%
3,Cc1nc(-c2ccccc2)c(-c2ccncc2)o1,37%
4,CC(=O)c1ccc(N2CCOCC2)cc1O,91%
5,Cc1nc2cc3nc(-c4cccs4)cnc3cc2n1C,149%
6,Nc1n[nH]c2nnc(-c3c(-c4ccccc4)nn4ccccc34)cc12,65%
7,CCN(CC)CCCCN1c2ccccc2Oc2ccc(Cl)cc21,119%
8,Cn1cnc2cc3c(Nc4cccc(Br)c4)ncnc3cc21,74%
9,CO[C@H]1[C@@H](OC)C[C@H](C)[C@@H](OC)C2=CC(=O)C=C(NC(=O)/C(C)=C/C=C/[C@H](OC)[C@@H](OC(N)=O)/C(C)=C/[C@@H]1C)C2=O,99%
10,CN(C)c1ccc(/C=C2\C(=O)Nc3ccccc32)cc1,91%
11,COc1ccc(S(=O)(=O)N(CCO)c2ccccc2CN(C)C/C=C/c2ccc(Cl)cc2)cc1,74%
12,O=Nc1c(-c2c(O)[nH]c3ccccc23)[nH]c2ccccc12,40%
13,O=C1NC(=O)/C(=C/c2ccc3c(c2)OC(F)(F)O3)S1,93%
14,COc1cc2ncnc(N3CCN(C(=O)Nc4ccc(Oc5ccccc5)cc4)CC3)c2cc1OC,81%
15,Oc1ccc(-c2nc(-c3ccc(F)cc3)c(-c3ccncc3)[nH]2)cc1,-1%
